Source: publication PMC7862700, “An all-to-all approach to the identification of sequence-specific readers for epigenetic DNA modifications on cytosine”

Assays:
Assay in all cases: DAPPL (digital affinity profiling via proximity ligation, sequencing); 10 mM Tris-HCl pH 7.5, 50 mM NaCl, 1 mM DTT, 4% glycerol, room temperature, 30 min; GST-TFs on glutathione beads, 16-mer random dsDNA library, 0.1% formaldehyde crosslink after washing; high values mean tight binding
Conditions in all cases: protein: recombinant; tags: N-terminal GST; dsDNA, one strand shown
FLI1 = biological target: T1, FLI1 (Homo sapiens, UniProt Q01543 1-452)
T1 sequence: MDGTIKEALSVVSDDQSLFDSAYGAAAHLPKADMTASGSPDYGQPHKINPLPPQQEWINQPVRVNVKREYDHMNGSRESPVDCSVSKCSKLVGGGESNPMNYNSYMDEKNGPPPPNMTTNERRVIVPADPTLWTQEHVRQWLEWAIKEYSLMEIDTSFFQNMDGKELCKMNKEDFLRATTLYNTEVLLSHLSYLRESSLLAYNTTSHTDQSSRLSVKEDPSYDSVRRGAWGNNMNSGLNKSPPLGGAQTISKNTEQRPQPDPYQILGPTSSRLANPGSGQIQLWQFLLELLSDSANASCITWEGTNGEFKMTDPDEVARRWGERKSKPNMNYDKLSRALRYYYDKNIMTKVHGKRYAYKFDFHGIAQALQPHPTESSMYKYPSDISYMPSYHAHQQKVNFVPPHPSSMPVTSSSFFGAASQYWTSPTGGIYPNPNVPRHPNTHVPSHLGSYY
Method in brief: (§1)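 Human transcription factors carrying a GST fusion were produced in yeast, bound to glutathione beads, tagged with DNA barcodes and pooled together with a tag-only sample. Each pool was held with 200 nmole of a random double-stranded 16-mer DNA library in Tris/NaCl/DTT/glycerol buffer for 30 min at room temperature, then washed, crosslinked in 0.1% formaldehyde, proximity-ligated with BsaI/T4 ligase (1 h, 37 °C), PCR-amplified and sequenced on an Illumina NextSeq500. Binding signal is the read frequency of each hexamer for a given factor divided by its frequency in the tag-only sample.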

ELK1 = biological target: T2, ELK1 (Homo sapiens, UniProt P19419 1-428)
T2 sequence: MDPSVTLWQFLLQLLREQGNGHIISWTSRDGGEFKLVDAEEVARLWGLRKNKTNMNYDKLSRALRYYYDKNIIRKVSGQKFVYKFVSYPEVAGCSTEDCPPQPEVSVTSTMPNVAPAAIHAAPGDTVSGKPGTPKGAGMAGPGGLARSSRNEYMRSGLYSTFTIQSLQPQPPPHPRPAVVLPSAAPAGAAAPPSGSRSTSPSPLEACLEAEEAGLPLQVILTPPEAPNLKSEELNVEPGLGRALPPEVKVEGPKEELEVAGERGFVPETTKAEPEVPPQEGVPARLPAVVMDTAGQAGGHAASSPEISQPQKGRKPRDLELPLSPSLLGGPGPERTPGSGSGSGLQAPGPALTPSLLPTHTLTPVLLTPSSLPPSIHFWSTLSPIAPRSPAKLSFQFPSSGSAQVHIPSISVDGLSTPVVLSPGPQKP
Method in brief: as §1

GABPA = biological target: T3, GABPA (Homo sapiens, UniProt Q06546 1-454)
T3 sequence: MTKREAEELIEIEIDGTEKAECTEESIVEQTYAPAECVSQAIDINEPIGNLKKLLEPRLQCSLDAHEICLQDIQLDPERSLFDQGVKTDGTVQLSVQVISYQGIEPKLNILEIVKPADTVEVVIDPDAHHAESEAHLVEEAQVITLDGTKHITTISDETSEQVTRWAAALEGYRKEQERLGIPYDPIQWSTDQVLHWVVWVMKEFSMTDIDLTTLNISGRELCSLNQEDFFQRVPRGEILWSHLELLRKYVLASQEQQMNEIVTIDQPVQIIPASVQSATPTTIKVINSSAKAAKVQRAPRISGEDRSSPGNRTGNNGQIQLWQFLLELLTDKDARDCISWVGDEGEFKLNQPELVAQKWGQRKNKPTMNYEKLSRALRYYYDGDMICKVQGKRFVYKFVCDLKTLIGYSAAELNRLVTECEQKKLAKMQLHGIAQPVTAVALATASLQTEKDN
Method in brief: as §1

ERG = biological target: T4, ERG (Homo sapiens, UniProt P11308 1-479)
T4 sequence: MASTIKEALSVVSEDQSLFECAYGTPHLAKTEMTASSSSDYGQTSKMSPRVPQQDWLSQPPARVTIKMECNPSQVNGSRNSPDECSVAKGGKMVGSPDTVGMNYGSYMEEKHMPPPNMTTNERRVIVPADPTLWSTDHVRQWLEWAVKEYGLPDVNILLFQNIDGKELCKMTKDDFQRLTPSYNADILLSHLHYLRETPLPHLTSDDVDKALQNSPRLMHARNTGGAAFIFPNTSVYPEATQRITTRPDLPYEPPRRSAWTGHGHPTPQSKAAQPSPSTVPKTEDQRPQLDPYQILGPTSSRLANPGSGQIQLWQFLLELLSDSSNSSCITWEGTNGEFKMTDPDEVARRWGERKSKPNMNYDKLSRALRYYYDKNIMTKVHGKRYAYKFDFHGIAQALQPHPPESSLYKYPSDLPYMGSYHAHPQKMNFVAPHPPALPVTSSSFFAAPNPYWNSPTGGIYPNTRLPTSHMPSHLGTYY
Method in brief: as §1

ELF1 = ELF1 (Homo sapiens, UniProt P32519 1-619)
Method in brief: as §1

EHF = biological target: T5, EHF (Homo sapiens, UniProt Q9NZC4 1-300)
T5 sequence: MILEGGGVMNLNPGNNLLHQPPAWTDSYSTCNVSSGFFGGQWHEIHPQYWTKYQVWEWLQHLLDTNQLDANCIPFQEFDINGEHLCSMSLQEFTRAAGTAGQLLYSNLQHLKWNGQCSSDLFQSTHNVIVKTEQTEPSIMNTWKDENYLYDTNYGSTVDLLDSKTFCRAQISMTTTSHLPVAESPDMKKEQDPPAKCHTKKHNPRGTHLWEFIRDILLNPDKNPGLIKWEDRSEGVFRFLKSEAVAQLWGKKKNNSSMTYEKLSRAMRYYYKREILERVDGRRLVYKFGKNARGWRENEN
Method in brief: as §1

SPI1 = SPI1 (Homo sapiens, UniProt P17947 1-270)
Method in brief: as §1

SPIB = SPIB (Homo sapiens, UniProt Q01892 1-262)
Method in brief: as §1

ELK3 = biological target: T6, ELK3 (Homo sapiens, UniProt P41970 1-407)
T6 sequence: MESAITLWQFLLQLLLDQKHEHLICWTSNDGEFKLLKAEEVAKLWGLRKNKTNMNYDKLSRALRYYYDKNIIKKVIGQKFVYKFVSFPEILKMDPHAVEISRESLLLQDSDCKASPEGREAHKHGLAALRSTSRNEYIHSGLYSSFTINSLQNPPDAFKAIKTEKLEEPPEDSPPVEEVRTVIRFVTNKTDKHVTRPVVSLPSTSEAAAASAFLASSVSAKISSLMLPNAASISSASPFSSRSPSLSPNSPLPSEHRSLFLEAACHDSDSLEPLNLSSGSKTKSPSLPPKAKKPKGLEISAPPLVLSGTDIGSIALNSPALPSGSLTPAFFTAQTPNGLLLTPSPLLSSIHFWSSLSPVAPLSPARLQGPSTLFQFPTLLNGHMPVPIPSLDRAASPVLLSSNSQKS
Method in brief: as §1

Chain of SPIB (Q01892 whole entry): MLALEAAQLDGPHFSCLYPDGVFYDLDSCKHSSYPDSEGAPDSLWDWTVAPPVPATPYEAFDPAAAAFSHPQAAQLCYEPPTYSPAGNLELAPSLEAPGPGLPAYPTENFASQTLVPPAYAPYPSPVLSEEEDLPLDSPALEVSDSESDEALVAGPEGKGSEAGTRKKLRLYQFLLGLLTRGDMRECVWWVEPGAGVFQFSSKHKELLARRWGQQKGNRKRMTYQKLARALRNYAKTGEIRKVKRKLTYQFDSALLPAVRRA
Chain of ELF1 (P32519 whole entry): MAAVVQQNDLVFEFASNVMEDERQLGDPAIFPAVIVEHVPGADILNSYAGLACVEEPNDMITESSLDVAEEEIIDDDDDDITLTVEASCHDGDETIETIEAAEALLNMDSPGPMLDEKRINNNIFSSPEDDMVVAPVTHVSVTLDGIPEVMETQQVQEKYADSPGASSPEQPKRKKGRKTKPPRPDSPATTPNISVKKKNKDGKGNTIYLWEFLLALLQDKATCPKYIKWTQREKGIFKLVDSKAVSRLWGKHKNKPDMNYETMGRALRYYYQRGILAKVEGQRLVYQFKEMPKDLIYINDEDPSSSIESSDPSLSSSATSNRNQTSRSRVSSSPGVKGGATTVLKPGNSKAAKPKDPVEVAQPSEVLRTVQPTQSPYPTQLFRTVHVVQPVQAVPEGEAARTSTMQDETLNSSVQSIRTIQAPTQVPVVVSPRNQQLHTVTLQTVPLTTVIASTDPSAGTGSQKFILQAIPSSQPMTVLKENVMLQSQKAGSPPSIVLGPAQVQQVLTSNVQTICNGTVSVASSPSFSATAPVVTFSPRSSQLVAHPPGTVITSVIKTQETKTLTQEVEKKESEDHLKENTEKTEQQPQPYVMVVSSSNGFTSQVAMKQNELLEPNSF

Sequence	binding signal (FLI1)	binding signal (ELK1)	binding signal (GABPA)	binding signal (ERG)	binding signal (ELF1)	binding signal (EHF)	binding signal (SPI1)	binding signal (SPIB)	binding signal (ELK3)
GAACTA	1.39 fold enrichment (6-mer frequency, TF over GST control)	1.39 fold enrichment (6-mer frequency, TF over GST control)	1.34 fold enrichment (6-mer frequency, TF over GST control)	1.32 fold enrichment (6-mer frequency, TF over GST control)	1.3 fold enrichment (6-mer frequency, TF over GST control)	1.37 fold enrichment (6-mer frequency, TF over GST control)	1.41 fold enrichment (6-mer frequency, TF over GST control)	1.32 fold enrichment (6-mer frequency, TF over GST control)	1.37 fold enrichment (6-mer frequency, TF over GST control)
AATATC	1.53 fold enrichment (6-mer frequency, TF over GST control)	1.55 fold enrichment (6-mer frequency, TF over GST control)	1.66 fold enrichment (6-mer frequency, TF over GST control)	1.66 fold enrichment (6-mer frequency, TF over GST control)	1.55 fold enrichment (6-mer frequency, TF over GST control)	1.44 fold enrichment (6-mer frequency, TF over GST control)	1.51 fold enrichment (6-mer frequency, TF over GST control)	1.52 fold enrichment (6-mer frequency, TF over GST control)	1.49 fold enrichment (6-mer frequency, TF over GST control)
CCCTTC	1.55 fold enrichment (6-mer frequency, TF over GST control)	1.55 fold enrichment (6-mer frequency, TF over GST control)	1.39 fold enrichment (6-mer frequency, TF over GST control)	1.48 fold enrichment (6-mer frequency, TF over GST control)	1.45 fold enrichment (6-mer frequency, TF over GST control)	1.52 fold enrichment (6-mer frequency, TF over GST control)	1.52 fold enrichment (6-mer frequency, TF over GST control)	1.56 fold enrichment (6-mer frequency, TF over GST control)	1.44 fold enrichment (6-mer frequency, TF over GST control)
CGTTAA	1.12 fold enrichment (6-mer frequency, TF over GST control)	1.17 fold enrichment (6-mer frequency, TF over GST control)	1.11 fold enrichment (6-mer frequency, TF over GST control)	1.17 fold enrichment (6-mer frequency, TF over GST control)	1.14 fold enrichment (6-mer frequency, TF over GST control)	1.1 fold enrichment (6-mer frequency, TF over GST control)	1.1 fold enrichment (6-mer frequency, TF over GST control)	1.13 fold enrichment (6-mer frequency, TF over GST control)	1.21 fold enrichment (6-mer frequency, TF over GST control)
CCGAAC	1.26 fold enrichment (6-mer frequency, TF over GST control)	1.21 fold enrichment (6-mer frequency, TF over GST control)	1.29 fold enrichment (6-mer frequency, TF over GST control)	1.21 fold enrichment (6-mer frequency, TF over GST control)	1.26 fold enrichment (6-mer frequency, TF over GST control)	1.32 fold enrichment (6-mer frequency, TF over GST control)	1.25 fold enrichment (6-mer frequency, TF over GST control)	1.2 fold enrichment (6-mer frequency, TF over GST control)	1.33 fold enrichment (6-mer frequency, TF over GST control)
